Reference: PubChem BioAssay (NCI)
This is part of a sample that, as a whole, favours compounds with a hit. Of some 83,000 tested, about 20% had one in any assay.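 Treatment: one concentration, 48 hours, 96-well format. Scoring: percent growth, with anything below 10 considered active.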 Calls of active or inactive are those of the source.

What was measured:
Assay in all cases: NCI-60 one-dose screen, 48 h (100 = growth as untreated, 0 = no growth, -100 = all killed)
Settings in all cases: 10 µM unless noted
NCI-H226 lung = tested on: NCI-H226 lung
NCI-H322M lung = tested on: NCI-H322M lung
HOP-62 NSCLC = tested on: HOP-62 NSCLC
NCI-H460 lung = tested on: NCI-H460 lung
HOP-92 NSCLC = tested on: HOP-92 NSCLC
NCI-H522 lung = tested on: NCI-H522 lung
A549/ATCC NSCLC = tested on: A549/ATCC NSCLC
786-0 renal = tested on: 786-0 renal
COLO 205 colon = tested on: COLO 205 colon

Measured: growth

CC1(C)OC2C(CO)OC(n3ccc(=O)[nH]c3=O)C2O1 (configuration not stated)
inactive: NCI-H226 lung 98.4% | NCI-H322M lung 92.5% | HOP-62 NSCLC 88.9% | NCI-H460 lung 100% | HOP-92 NSCLC 82.8% | NCI-H522 lung 81.5% | A549/ATCC NSCLC 73.2% | 786-0 renal 105% | COLO 205 colon 100%

CCOC(=O)CNC(=O)Sc1ccc(C(C)(C)C)cc1
inactive: NCI-H226 lung 87.2% | NCI-H322M lung 79.6% | HOP-62 NSCLC 122% | NCI-H460 lung 102% | HOP-92 NSCLC 138% | NCI-H522 lung 69.6% | A549/ATCC NSCLC 109% | 786-0 renal 102% | COLO 205 colon 119%

Cn1c(=O)c2[nH]c(CC(=O)O)nc2n(C)c1=O
inactive: NCI-H226 lung 90.9% | NCI-H322M lung 99.6% | HOP-62 NSCLC 97.2% | NCI-H460 lung 110% | HOP-92 NSCLC 113% | A549/ATCC NSCLC 91.4% | 786-0 renal 106% | COLO 205 colon 109%

CC(C)Sc1ncnc2nc[nH]c12
inactive: NCI-H226 lung 102% | NCI-H322M lung 122% | HOP-62 NSCLC 105% | NCI-H460 lung 99.4% | HOP-92 NSCLC 91.7% | A549/ATCC NSCLC 91.6% | 786-0 renal 101% | COLO 205 colon 96.8%

Nc1nc(Cl)cc(Cl)n1
inactive: NCI-H226 lung 101% | HOP-62 NSCLC 85.2% | NCI-H460 lung 106% | HOP-92 NSCLC 113% | NCI-H522 lung 81.9% | A549/ATCC NSCLC 81% | 786-0 renal 103% | COLO 205 colon 96.8%

CC(C)c1ccccc1NC(=O)N1CCC(C(C)C)CC1
inactive: NCI-H226 lung 95.4% | NCI-H322M lung 97.7% | HOP-62 NSCLC 107% | NCI-H460 lung 107% | HOP-92 NSCLC 95.8% | A549/ATCC NSCLC 101% | 786-0 renal 103% | COLO 205 colon 117%

OCCNc1ccccc1
inactive: NCI-H226 lung 97.7% | NCI-H322M lung 104% | HOP-62 NSCLC 105% | NCI-H460 lung 106% | HOP-92 NSCLC 92.7% | NCI-H522 lung 99.5% | 786-0 renal 99.9% | COLO 205 colon 107%

CC(=O)c1cccc(O)c1
inactive: NCI-H226 lung 103% | NCI-H322M lung 106% | HOP-62 NSCLC 93% | NCI-H460 lung 105% | HOP-92 NSCLC 103% | NCI-H522 lung 88.9% | A549/ATCC NSCLC 98.9% | 786-0 renal 96% | COLO 205 colon 110%

CC(C)=CCC[C@@H](C)[C@H]1CC[C@@]2(C)C3=C(CC[C@]12C)[C@@]1(C)CC[C@H](O)C(C)(C)[C@@H]1CC3
inactive: NCI-H226 lung 104% | NCI-H322M lung 122% | HOP-62 NSCLC 107% | NCI-H460 lung 107% | HOP-92 NSCLC 97.8% | NCI-H522 lung 95% | A549/ATCC NSCLC 97.7% | 786-0 renal 101% | COLO 205 colon 110%

CN(C)Cc1ccccn1
inactive: NCI-H226 lung 108% | NCI-H322M lung 96.3% | HOP-62 NSCLC 104% | NCI-H460 lung 109% | HOP-92 NSCLC 114% | NCI-H522 lung 91.9% | A549/ATCC NSCLC 93.1% | 786-0 renal 97% | COLO 205 colon 117%

CSc1nsc(N)n1
inactive: NCI-H226 lung 103% | NCI-H322M lung 87.9% | HOP-62 NSCLC 90% | NCI-H460 lung 97.3% | HOP-92 NSCLC 95.6% | NCI-H522 lung 90.3% | A549/ATCC NSCLC 92% | 786-0 renal 106% | COLO 205 colon 99.4%

O=C(OCc1ccccc1)n1nnc2ccccc21
inactive: NCI-H226 lung 108% | NCI-H322M lung 105% | HOP-62 NSCLC 110% | NCI-H460 lung 109% | HOP-92 NSCLC 116% | A549/ATCC NSCLC 102% | 786-0 renal 98.7% | COLO 205 colon 111%

c1ccc2[nH]c(Cc3nc4ccccc4[nH]3)nc2c1
inactive: NCI-H226 lung 112% | NCI-H322M lung 93.1% | HOP-62 NSCLC 99.2% | NCI-H460 lung 111% | HOP-92 NSCLC 85% | NCI-H522 lung 103% | A549/ATCC NSCLC 103% | 786-0 renal 117% | COLO 205 colon 105%

O=C(Nc1cccc(Cl)c1)c1ccc(Cl)cc1Cl
inactive: NCI-H226 lung 94.7% | NCI-H322M lung 103% | HOP-62 NSCLC 92.3% | NCI-H460 lung 95.1% | HOP-92 NSCLC 95.7% | NCI-H522 lung 78.1% | A549/ATCC NSCLC 81.1% | 786-0 renal 88.4% | COLO 205 colon 101%

C[C@H](CCC[C@H](C)OS(=O)(=O)c1ccccc1)OS(=O)(=O)c1ccccc1
inactive: NCI-H226 lung 90.4% | NCI-H322M lung 96.7% | HOP-62 NSCLC 99.9% | NCI-H460 lung 114% | HOP-92 NSCLC 131% | NCI-H522 lung 86.8% | A549/ATCC NSCLC 117% | 786-0 renal 107% | COLO 205 colon 115%

Nc1ccc2c(c1)Cc1cc(N)c(N)cc1-2
inactive: NCI-H226 lung 95.4% | HOP-62 NSCLC 95% | NCI-H460 lung 95.9% | HOP-92 NSCLC 101% | NCI-H522 lung 74.6% | A549/ATCC NSCLC 77.9% | 786-0 renal 107% | COLO 205 colon 103%

COC(c1ccc2c(c1)OCO2)C(C)Br (configuration not stated)
inactive: NCI-H226 lung 93.1% | NCI-H322M lung 100% | HOP-62 NSCLC 82.8% | NCI-H460 lung 104% | HOP-92 NSCLC 74.9% | NCI-H522 lung 84.6% | A549/ATCC NSCLC 94% | 786-0 renal 112% | COLO 205 colon 94.5%

CCOC(=O)c1c(C)[nH]c(C)c1C=O
inactive: NCI-H226 lung 99.6% | NCI-H322M lung 102% | HOP-62 NSCLC 86.9% | NCI-H460 lung 99.8% | HOP-92 NSCLC 81.9% | NCI-H522 lung 93.7% | A549/ATCC NSCLC 67.3% | 786-0 renal 91.8% | COLO 205 colon 110%

CCOC(=O)/C(C)=C\c1ccc(OC)c(OC)c1
inactive: NCI-H226 lung 100% | NCI-H322M lung 101% | HOP-62 NSCLC 105% | NCI-H460 lung 102% | HOP-92 NSCLC 93.6% | A549/ATCC NSCLC 101% | 786-0 renal 95.5% | COLO 205 colon 105%

COc1ccc(C(=O)/C(=N/Nc2ccccc2)c2ccc(OC)cc2)cc1
inactive: NCI-H226 lung 94.2% | NCI-H322M lung 103% | HOP-62 NSCLC 102% | NCI-H460 lung 94.1% | HOP-92 NSCLC 82.1% | NCI-H522 lung 79.3% | A549/ATCC NSCLC 85.4% | 786-0 renal 94.2% | COLO 205 colon 99.9%
